Assay outcomes (PubChem BioAssay)
Rows were chosen to be rich in hits. Some 7.5% of all compounds tested hit in one or more screens of this group.
ELG1 genotoxic = inducers of genotoxicity in HEK293T ELG1-luciferase cells; 330,000 tested, 1.3% active; AID 504466; Potency, µM (series often up to 46 µM), without a hit: at the highest dose activity change, positive = activation, most hits filed as activators; HEK293T ELG1-luciferase reporter, luminescence, 16 h; note: % of control where 0% means no effect; nearly all actives have a fitted effect of over 60% in size
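After overnight (16 hr) compound treatment at 37 °C, ELG1-luciferase HEK293T cells were lysed with ONE-Glo; luminescence quantified 30 min later at room temperature.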
SMN2 splice enh = SMN2 splice variant enhancement | Potency, µM (titrated, usually from 46.1 µM), inactives show at the highest dose activity change, positive = activation, actives largely listed as activators | 210,000 tested, 2.8% active | HEK293 SMN2-luciferase splicing reporter, luminescence, 30-36 h; note: % of control where 0% means no effect; nearly all actives have a fitted effect of over 55% in size
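qHTS luciferase splicing reporter: luminescence rises when SMN2 exon 7 is included in transfected HEK293 cells. Compound exposure lasted 30-36 h at 37C, with 4.5 mM final sodium butyrate as control, followed by a ONE-Glo read.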
Rab9 prom act = activates the Rab9 promoter | 320,000 tested, 2.8% active | Huh7 Rab9 promoter-luciferase reporter, luminescence, 24 h | AID 485297 | Potency, µM (series often up to 9.22 µM), for the others: at the top dose activation, negative = inhibition, usual class: activators; note: % of control where 0% means no effect; nearly all actives have a fitted effect of over 60% in size
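Stable Rab9-luc Huh7, 1500 cells/well, 2 h settle; cmpd in DMSO, 24 h, 37 °C/5% CO2; luciferase reagent 10 min RT; luminescence.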
NPC1 promoter act = activators of NPC1 promoter; Huh7 NPC1 promoter luciferase reporter, 24 h; Potency, µM (titrated, usually from 9.22 µM), for the others: at the top dose activation, usual class: activators; 320,000 tested, 2.4% active; note: % of control where 0% means no effect; nearly all actives have a fitted effect of over 60% in size
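Readout is luciferase luminescence, reflecting NPC1 promoter activation in stably transfected Huh7 cells after 24 h compound exposure at 37 °C in reduced-serum medium with 10% FBS.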
FLuc modulator = inhibits or activates purified firefly luciferase, miR-21 counter-screen | 360,000 tested, 6.9% active | purified FLuc, Km substrates, luminescence inhibition | P08659 | Potency, µM (series often up to 57.5 µM), for the others: at the top dose activity change, negative = inhibition, hits mostly inhibitors;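 note: plate controls were vehicle for no effect and reference inhibitor for full effect; nearly all actives have a fitted effect of over 55% in size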
Target sequence (P08659 whole entry, looked up): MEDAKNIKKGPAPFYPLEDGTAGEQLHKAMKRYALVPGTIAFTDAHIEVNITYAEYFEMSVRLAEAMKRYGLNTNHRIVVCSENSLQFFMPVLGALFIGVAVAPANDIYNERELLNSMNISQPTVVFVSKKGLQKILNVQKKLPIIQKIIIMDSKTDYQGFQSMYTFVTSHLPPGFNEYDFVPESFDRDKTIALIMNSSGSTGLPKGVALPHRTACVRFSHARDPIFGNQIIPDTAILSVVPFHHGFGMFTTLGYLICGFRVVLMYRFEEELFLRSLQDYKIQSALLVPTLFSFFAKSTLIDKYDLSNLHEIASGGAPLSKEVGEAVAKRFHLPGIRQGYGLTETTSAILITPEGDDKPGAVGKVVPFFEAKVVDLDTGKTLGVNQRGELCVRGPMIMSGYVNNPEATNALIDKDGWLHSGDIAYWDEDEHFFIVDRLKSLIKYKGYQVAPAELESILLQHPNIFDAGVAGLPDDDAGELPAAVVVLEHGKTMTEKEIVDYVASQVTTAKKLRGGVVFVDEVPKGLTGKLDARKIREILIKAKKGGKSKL
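Purified P. pyralis luciferase, 10 nM final, with Km-level 10 uM D-luciferin and 10 uM ATP in 50 mM Tris acetate pH 7.5, 10 mM Mg acetate, 0.01% Tween-20, 0.05% BSA; 6-point qHTS titration about 60 µM downward; luminescence read.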
* hit, by the source's call. Calls come from the whole dose curve; as a rule, active = well fitted curve in the direction sought with a large enough effect; inconclusive = small, poorly fitted or top-dose-only effect, or another doubt; inactive = no such curve, though single readings can be large; an effect the other way counts as inactive or inconclusive. Potency is the fitted concentration of half-maximal effect.

For O=C(Oc1ccc(-c2cnc3ccccc3n2)cc1)c1ccc(Cl)c([N+](=O)[O-])c1 the results were ELG1 genotoxic 8.2µM*, SMN2 splice enh inconclusive, Rab9 prom act 3%, NPC1 promoter act 12% and FLuc modulator inconclusive.
`Cc1c(NC(=O)CN2C(=O)NC3(CCC(C)CC3)C2=O)c(=O)n(-c2ccccc2)n1C` (stereo not given) gave ELG1 genotoxic 1%, SMN2 splice enh 25%, Rab9 prom act 3%, NPC1 promoter act -2% and FLuc modulator 0%.
COc1ccc(OCC(=O)Nc2nc3cc4c(cc3s2)OCCO4)cc1 was read as ELG1 genotoxic -2%.
For CCOc1ccc(NC(=O)c2ccc(NCC(=O)N3CCCCCC3)cc2)cc1 the results were ELG1 genotoxic -7%, SMN2 splice enh -4%, Rab9 prom act 9%, NPC1 promoter act 26% and FLuc modulator 11µM*.
`COC(=O)Cc1sc(-c2ccccn2)nc1-c1ccccc1` gave ELG1 genotoxic -12%, SMN2 splice enh -14%, Rab9 prom act -3%, NPC1 promoter act -1% and FLuc modulator inconclusive.
CC(Oc1ccc2cc(-c3ccccc3)c(=O)oc2c1)C(=O)NCC1CCC(C(=O)O)CC1 (stereo not given) was read as ELG1 genotoxic 5%, Rab9 prom act -4%, NPC1 promoter act 1% and FLuc modulator 21µM*.
`Cc1ccc(C(=O)Nc2cc3nn(-c4ccccc4)nc3cc2Cl)c(C)c1` gave SMN2 splice enh -2% and FLuc modulator 1%.
CC1CCCCN1c1nc(-c2ccc(C(C)(C)C)cc2)nc2ccccc12 (stereo not given) was read as SMN2 splice enh 383% and FLuc modulator 3.4µM*.
`CCCCOC(=O)Nc1ccc(N(C)C)cc1` gave ELG1 genotoxic 9.2µM*, SMN2 splice enh 11µM*, Rab9 prom act 2.8µM*, NPC1 promoter act 4µM* and FLuc modulator 3µM*.
O=C(N/N=C/c1ccc(-c2ccccc2)o1)c1ccccc1O was read as ELG1 genotoxic 0%, Rab9 prom act 19%, NPC1 promoter act 11% and FLuc modulator 5.4µM*.
For CN(C)C(=O)CSc1nnc2sc3ccccc3n12 the results were ELG1 genotoxic 6%, SMN2 splice enh 17%, Rab9 prom act 6%, NPC1 promoter act 2% and FLuc modulator -19%.
`Cc1cc(NC(=O)COC(=O)c2ccco2)no1` gave ELG1 genotoxic 0%, SMN2 splice enh -4%, Rab9 prom act -5%, NPC1 promoter act -5% and FLuc modulator 0%.
Screening Cc1oc2ncn(CC(C)C)c(=O)c2c1C(=O)NCc1cccc(Cl)c1 returned FLuc modulator 4%.
Screening Cc1ccc(C(=O)Nc2nc3c(s2)CCCC3)o1 returned ELG1 genotoxic 1.2µM*, SMN2 splice enh 14µM*, Rab9 prom act 1µM*, NPC1 promoter act 3.2µM* and FLuc modulator 1.7µM*.
For CCOc1ccccc1C(=O)N/N=C/c1ccoc1 the results were ELG1 genotoxic -1%, Rab9 prom act -5%, NPC1 promoter act 1% and FLuc modulator 1%.
For COC(=O)c1ccc(COc2ccc3c(c2)CCC3)o1 the results were ELG1 genotoxic inconclusive, Rab9 prom act inconclusive, NPC1 promoter act inconclusive and FLuc modulator 17µM*.
CN(CC(=O)Nc1cccc(F)c1)C(=O)c1cn2ccccc2n1 was read as ELG1 genotoxic 2%, Rab9 prom act -2%, NPC1 promoter act 0% and FLuc modulator 3%.
CC1CCCN(C(=O)CNS(=O)(=O)c2cccs2)C1 (stereo not given) was read as ELG1 genotoxic 6%, Rab9 prom act 6%, NPC1 promoter act 11% and FLuc modulator -5%.
Screening COc1ccc(-c2cc3c(=O)n(CC(=O)NCc4cccnc4)ncn3n2)cc1 returned ELG1 genotoxic inconclusive, Rab9 prom act 3.5µM*, NPC1 promoter act 1.6µM* and FLuc modulator 2.1µM*.
`Cc1ccc(NC(=O)COc2ccc(Br)cc2C)cc1` gave ELG1 genotoxic inconclusive, SMN2 splice enh -2%, Rab9 prom act 29%, NPC1 promoter act 18% and FLuc modulator 9.5µM*.
